# Measurements: PubChem BioAssay (EPA / NIEHS)
# Records with an inconclusive call do not appear. Calls of active or inactive are those of the source. How the source made its calls: active means hit-call score of the fitted dose curve at least 0.9, where 1 is the maximum; inconclusive means response in the unintended direction; inactive means score below 0.9.
# Biological target: human Vitamin D Receptor (VDR), VDR (gene 7421) (UniProt P11473)
# Test: ATG_VDR_TRANS: Attagene TRANS-FACTORIAL HepG2 Assay for human Vitamin D Receptor (VDR) (AID 2283022)
# Method: ATG_TRANS is a cell-based, multiplexed-readout assay that uses HepG2, a human liver cell line, with measurements taken at 24 hours after chemical dosing in a 24-well plate.ATG_VDR_TRANS is one of 30 assay component(s) measured or calculated from the ATG_TRANS assay. It is designed to make measurements of mRNA induction, a form of inducible reporter, as detected with fluorescence intensity signals by Reverse transcription polymerase chain reaction (RT-PCR) and Capillary electrophoresis technology.Data from the assay component ATG_VDR_TRANS was analyzed into 1 assay endpoint. This assay endpoint, ATG_VDR_TRANS, was analyzed in the positive analysis fitting direction relative to DMSO as the negative control and baseline of activity. Using a type of inducible reporter, measures of mRNA for gain-of-signal activity can be used to understand the reporter gene at the transcription factor-level as they relate to the gene VDR. Furthermore, this assay endpoint can be referred to as a primary readout, because this assay has produced multiple assay endpoints where this one serves a reporter gene function. To generalize the intended target to other relatable targets, this assay endpoint is annotated to the nuclear receptor intended target family, where the subfamily is non-steroidal.
# Human liver HepG2 cells are transiently transfected with multiple reporter transcription units (MRTUs) in 6-well plates using FuGene 6 reagent (Roche; 3 ml FuGene/1 mg DNA). The MRTU constructs are regulated by a cis-regulating element (promoter). […] A major difference between the CIS and TRANS system is that in CIS activities of endogenous TFs are measured, whereas the TRANS assay evaluates changes in activities of exogenous, chimeric NR-Gal4 proteins. […] At the end of 24 hour incubation, total RNA was isolated using TriZol reagent (Invitrogen). The isolated RNA is then reverse-transcribed using oligo(dT) primer and Mo-MLV reverse transcriptase (Invitrogen) with DNAse I (Ambion) treatment for 30 min. The one-tenth of the produced cDNA was amplified by PCR using Taq DNA polymerase (Invitrogen) and two reporter sequence-specific primers. The PCR products were fluorescently labeled by primer extension with 6-arboxyfluorescein (6-FAM) 5'-labeled reporter sequence-specific primer (2 min at 95 C, 20 s at 68 C and 10 min at 72 C) and these products were digested with 5U of HpaI (New England Biolabs) for 2h at 37 C. The fragments were purified using Qiaquick PCR columns (Qiagen), analyzed on an ABI 3130xL genetic analyzer (Applied Biosystems) with peak positions identified by using a set of X-rhodamine (ROX)-labeled MapMarker1000 molecular weight standards (BioVentures). The raw capillary electrophoresis data was processed using Attagraph software (Attagene).
# Sequence of human Vitamin D Receptor (VDR), VDR (gene 7421) (P11473 whole entry, looked up): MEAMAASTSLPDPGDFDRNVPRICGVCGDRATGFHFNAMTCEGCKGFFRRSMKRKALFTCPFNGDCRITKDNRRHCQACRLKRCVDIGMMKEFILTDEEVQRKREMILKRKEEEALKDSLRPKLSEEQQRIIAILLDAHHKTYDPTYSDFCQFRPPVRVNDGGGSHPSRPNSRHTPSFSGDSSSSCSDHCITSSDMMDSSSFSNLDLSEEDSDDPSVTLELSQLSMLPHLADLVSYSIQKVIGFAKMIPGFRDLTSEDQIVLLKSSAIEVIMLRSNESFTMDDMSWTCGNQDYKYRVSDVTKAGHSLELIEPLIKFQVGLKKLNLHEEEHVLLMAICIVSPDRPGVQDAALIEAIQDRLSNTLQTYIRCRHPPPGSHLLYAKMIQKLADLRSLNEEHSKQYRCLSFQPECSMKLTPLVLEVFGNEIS
Compound,outcome,AC50
CCCCC1(COC(=O)CCC(=O)O)C(=O)N(c2ccccc2)N(c2ccccc2)C1=O,inactive,–
C=CC(C)C#N (stereo not given),inactive,–
C=COCCOCCOC=C,inactive,–
Brc1ccc(Br)c(Br)c1,inactive,–
O=C(O)CCCCCCCCC(=O)O,inactive,–
CC(C)(C)OC(=O)c1ccc(O)cc1,inactive,–
O=C(Nc1ccc2c(c1)Cc1ccccc1-2)C(F)(F)F,inactive,–
CN(C)C(=O)Nc1ccc(Oc2ccc(Cl)cc2)cc1,inactive,–
COCCOCCOCCO,inactive,–
C[Si](C)(C)O[Si](C)(C)C,inactive,–
c1ccc(CN(Cc2ccccc2)Cc2ccccc2)cc1,inactive,–
CCCC1O[C@@H]2C[C@H]3[C@@H]4CCC5=CC(=O)C=C[C@]5(C)[C@H]4[C@@H](O)C[C@]3(C)[C@]2(C(=O)CO)O1 (stereo not given in full),inactive,–
CC1(C)O[C@@H]2C[C@H]3[C@@H]4CCC5=CC(=O)C=C[C@]5(C)[C@@]4(F)[C@@H](O)C[C@]3(C)[C@]2(C(=O)CO)O1,inactive,–
O=[N+]([O-])c1ccc(O)cc1C(F)(F)F,inactive,–
Cc1ccc(OC(=O)c2ccccc2O)cc1,inactive,–
CCC1(C)NC(=O)NC1=O (stereo not given),inactive,–
CCCCC1CCC(O)CC1 (stereo not given),inactive,–
C=C1CC[C@H](O)C/C1=C/C=C1\CCC[C@]2(C)[C@@H]([C@H](C)/C=C/[C@H](C)C(C)C)CC[C@@H]12,–,3.98 µM (active)
CS(C)=O,inactive,–
NCCNc1cccc2ccccc12,inactive,–

Compound,outcome,AC50
CCCCCCCCCCCC(=O)OC[C@@H](O)[C@H]1OC[C@H](O)[C@H]1O,inactive,–
CC(C)(CO)[C@@H](O)C(=O)NCCC(=O)O,inactive,–
C=CC(C)(O)CCC=C(C)C (stereo not given),inactive,–
O=C(O)COCC(=O)O,inactive,–
CCNCCO,inactive,–
CC(=O)O[C@H]1C[C@@H]2CC[C@@]1(C)C2(C)C,inactive,–
CC(C)(C)CC(C)(C)c1ccc(OCCOCC[N+](C)(C)Cc2ccccc2)cc1,inactive,–
C=C(C)C(=O)OCCOC1CC2CC1C1C=CCC21 (stereo not given),inactive,–
O=C1OC[C@H](Cc2cccc(O)c2)[C@H]1Cc1cccc(O)c1,inactive,–
Cc1cc(S(=O)(=O)O)ccc1N=Nc1c(O)ccc2ccccc12,inactive,–
C[C@H]1C[C@@H](O)CC(C)(C)C1,inactive,–
CC(C)OCCO,inactive,–
CCCC[O][Al]([O]CCCC)[O]CCCC,inactive,–
CCOC(=O)CCc1ccccc1,inactive,–
CCCSc1ccc2nc(NC(=O)OC)[nH]c2c1,inactive,–
COS(=O)(=O)O,inactive,–
CCOC(=O)CN,inactive,–
CCCCCCCCCCCCCC(=O)OCC(O)CO (stereo not given),inactive,–
CC(C)=CCCC(C)CC(=O)O (stereo not given),inactive,–
COc1cc(C(C)C)ccc1C,inactive,–
